Sampled rows, rich in hits. Any-hit rate of the full collection: about 4.3%.
DRD3 agonist = agonists of human D3 dopamine receptor | D3R DiscoveRx beta-arrestin cells, luminescence, 90 min | max activation, % | 410,000 tested, 0.58% active; in the data active = max activation above about 30%; note: 0% is about no effect
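Agonist mode: compounds and dopamine controls were applied to plated cells for 90 min at 37 degrees C after an overnight attachment at 1500 cells/well. Luminescent read-out followed 30 - 60 minutes at room temperature with DiscoveRx detection reagent.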
D3 antag = blocks the human D3 dopamine receptor; P35462; D3R cells, DiscoveRx beta-arrestin luminescence, antagonist mode; stronger effect = lower value; max response, negative = inhibition, %; 360,000 tested, 2.5% active; AID 652054; in the data active = max response below about -50%; inconclusive = no clear call, values can overlap the other calls; note: % is set by controls: 0 for no effect and ±100 for the full control effect
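Cells expressing the human receptor were seeded at 1500 cells/well, incubated overnight at 37 degrees C in 5% CO2, then exposed to library compounds with dopamine controls for 90 minutes at 37 degrees C before luminescent detection.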
GLP-1R agonist = agonists of human GLP-1 receptor; P43220; HEK293 GLP-1R CRE-luciferase, luminescence, 4-6 h; cells express a hypersensitive GLP-1R form; Potency, µM (doses to about 45.6 µM), without a hit: at the top dose activation, usual class: activators; 380,000 tested, 0.007% active; AID 624172; note: potency is the fitted concentration of half-maximal effect; % of control where 0% means no effect
Target sequence (P43220 whole entry, looked up): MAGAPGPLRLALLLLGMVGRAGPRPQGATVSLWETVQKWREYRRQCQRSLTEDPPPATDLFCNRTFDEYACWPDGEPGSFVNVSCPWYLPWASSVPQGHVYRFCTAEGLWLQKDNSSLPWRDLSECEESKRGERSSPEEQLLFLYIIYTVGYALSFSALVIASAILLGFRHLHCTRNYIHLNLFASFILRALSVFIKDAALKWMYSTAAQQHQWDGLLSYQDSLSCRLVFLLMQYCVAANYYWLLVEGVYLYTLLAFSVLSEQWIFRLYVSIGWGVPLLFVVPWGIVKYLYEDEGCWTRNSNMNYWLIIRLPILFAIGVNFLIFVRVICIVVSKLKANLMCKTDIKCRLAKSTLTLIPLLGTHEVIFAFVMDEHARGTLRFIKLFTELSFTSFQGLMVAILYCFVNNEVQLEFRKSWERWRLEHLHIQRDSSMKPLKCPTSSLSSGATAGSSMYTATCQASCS
GLP-1R inv ag = GLP-1 receptor (human) inverse agonism. P43220. HEK293 GLP-1R CRE-luciferase, luminescence, 24 h; GLP-1R form is constitutively active. Potency, µM (doses to about 38.3 µM), without a hit: at the highest dose activity change, negative = inhibition, usual class: inhibitors. 410,000 tested, 1.6% active. AID 624417; note: potency is the fitted concentration of half-maximal effect; % is set by controls: 0 for no effect and ±100 for the full control effect; nearly all actives have a fitted effect of over 55% in size
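Using stably transfected HEK293 (constitutively active GLP-1R, cAMP-luciferase reporter), compounds were incubated 24 hr and luciferase measured by luminescence.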
* = called active by the depositor; ? = inconclusive; · = not tested or not shown. Unless noted, calls come from the whole dose curve; as a rule, active = well fitted curve in the direction sought with a large enough effect; inconclusive = small, poorly fitted or top-dose-only effect, or another doubt; inactive = no such curve, though single readings can be large; an effect the other way counts as inactive or inconclusive.

SMILES	DRD3 agonist	D3 antag	GLP-1R agonist	GLP-1R inv ag
COc1ccc(S(=O)(=O)Nc2cc(C)cc(C)n2)c2ccccc12	4	2	-2%	13%
COc1ccc(N2CC(NC(=O)C(c3ccccc3)c3ccccc3)CC2=O)cc1 (configuration not stated)	-14	·	·	-29%
CCOC(=O)C1CCCN(Cc2ccc3c(c2)OCO3)C1 (configuration not stated)	-32	-100*	2%	0%
CC(=O)NC(c1ccccc1)c1cc(Cl)c2cccnc2c1O (configuration not stated)	-11	?	10%	?
COc1ccc(Cl)cc1C(=O)C1CCCN(Cc2cnc(N3CCOCC3)s2)C1 (configuration not stated)	-12	-79*	15%	-27%
CC(C)(C)C(=O)NNC(=O)C1CC1(c1ccccc1)c1ccccc1 (configuration not stated)	45*	19	10%	1%
c1ccc2c(c1)OCC(c1csc3ncnc(N4CCCC4)c13)O2 (configuration not stated)	2	57	-4%	?
OCCN1CC(O)C(O)C(O)C1CO (configuration not stated)	·	·	6%	·
CCc1nc(SCc2cc(=O)c3cc(F)ccc3[nH]2)n[nH]1	-8	·	·	5%
COc1ccc([N+](=O)[O-])cc1NC(=S)Nc1ccccc1	-2	0	-5%	-9%
COc1ccc(N(Cc2ccccc2)C(=O)c2nc(SC)ncc2Cl)cc1	-19	·	·	11µM*
Cc1ccccc1OCC(=O)Nc1ccc(N2CCN(C)CC2)c(Cl)c1	-10	-11	12%	4.5µM*
Cc1ccc(NC(=O)c2cccs2)cc1S(=O)(=O)Nc1cccc(Cl)c1	1	13	-4%	?
COC(=O)c1cc(C(=O)c2ccc(Cl)cc2)n2c(=O)/c(=C\N(C)C)sc12	-5	0	-1%	0%
COc1cccc(CNc2nc3ccccc3n2CCN2CCCCC2)c1	-42	?	-3%	?
O=C(NCCN1CCN(c2ccccc2Cl)CC1)Nc1ccccc1	8	?	1%	?
OCc1cccc(-c2cnc3c(Nc4cccc(OC(F)(F)C(F)F)c4)nccn23)c1	8	113	-22%	13µM*
O=C1[C@@H]2Cc3c([nH]c4ccccc34)C(c3cccc(Br)c3)N2C(=O)CN1C1CCN(Cc2ccccc2)CC1 (some centres not stated)	-26	-19	4%	3.2µM*
COC(=O)c1cc(NS(=O)(=O)c2cc(Br)cc3c2N(C(C)=O)CC3)cc(C(=O)OC)c1	-12	·	·	-4%
CCc1cccc(NC(=O)Cc2cn(C)c3ccccc23)c1	0	22	-7%	?
CC1CCCCC1NC(=O)CO/N=C/c1ccccc1OC(F)F (configuration not stated)	27	20	25%	10µM*
CCCS(=O)(=O)N1CCCC(C(=O)NCCCOC)C1 (configuration not stated)	4	·	-1%	3%
CCOC(=O)c1sc2ccccc2c1S(=O)(=O)NCc1ccc(F)cc1	4	·	·	?
CN1CCN(C(=O)CCN2C(=O)/C(=C/c3cccc(Br)c3)SC2=S)CC1	-16	?	-9%	-5%
CCOc1ccc(-c2nc3c(c(CC)nn3-c3ccccc3)c3cc(OC)c(OC)cc23)cc1	-4	·	·	12%
SMILES	DRD3 agonist	D3 antag	GLP-1R agonist	GLP-1R inv ag
COc1cccc(OC)c1OCCN1CCC(C(=O)NC(c2ccc3c(c2)OCO3)c2ccccn2)CC1 (configuration not stated)	-29	-78*	-5%	-21%
COc1cccc(/C=N/NC(=O)c2cc(-c3ccccn3)nc3ccccc23)c1O	2	5	14%	5µM*
CC1CN(CCCCOc2ccc(C(C)C)cc2)CC(C)O1 (configuration not stated)	-8	-63*	0%	?
COc1ccc(CN2CCC(C(=O)NC(c3ccc4c(c3)OCO4)c3ccccn3)CC2)cc1 (configuration not stated)	-13	0	0%	12%
COc1ccc(C2CC(=O)c3cc(-c4nc(-c5cccc([N+](=O)[O-])c5)cs4)c(=O)n(-c4ccccc4N)c3C2)cc1 (configuration not stated)	-6	·	1%	12%
CCN1CCN(c2ccc(NC(=O)c3ccc4c(c3)OCCO4)cc2C)CC1	-7	-6	7%	6.3µM*
CC(C)CCOc1ccc(Cn2c(=O)oc3ccccc32)cc1	-6	·	·	1%
Cc1nc(NC(=O)c2cc3c(s2)CCCCC3)sc1C(=O)N(C)C	-7	-16	11%	3%
COc1ccc(Cl)cc1NC(=O)CSc1nnc2[nH]c(=O)cc(C)n12	-22	·	·	1%
CCOC(=O)c1c(NC(=O)CSc2cn(CCNC(=O)c3ccc(OC)cc3)c3ccccc23)sc2c1CCCC2	1	·	1%	-32%
O=C(NC(c1ccccc1)c1ccc2ccccc2n1)C1CCN(Cc2cccc(C(F)(F)F)c2)CC1 (configuration not stated)	-21	-63*	-1%	?
c1ccc(-c2c(-c3ccccc3)n(Cc3ccco3)c3ncnc(NCCCn4ccnc4)c23)cc1	3	-95*	-11%	?
Cc1ccc(C)c2[nH]c(=O)c(C(c3nnnn3CCc3ccccc3)N3CCOCC3)cc12 (configuration not stated)	-10	?	6%	-12%
COc1cccc(CNc2nc3ccccc3n2CCN2CCCCC2)c1OC	-15	-67*	-1%	?
CCOc1ccc2nc(NS(=O)(=O)c3ccc(NC(C)=O)cc3)sc2c1	2	-57*	-7%	3%
CC(O)CNc1nc2sc3c(c2c(=O)n1CCc1ccccc1)CCCCC3 (configuration not stated)	-7	7	20%	4.5µM*
COc1ccc(-c2onc(C)c2C)cc1S(=O)(=O)Nc1ccc(OC(F)(F)F)cc1	1	·	·	13µM*
COCCn1c(SCC(=O)Nc2cccc(OC)c2)nnc1-c1ccc(Cl)cc1	6	16	-1%	-1%
C[C@@H]1C[C@H]2C3C[C@H](F)C4=CC(=O)C=CC4(C)[C@@]3(F)[C@@H](O)CC2(C)[C@@]1(O)C(=O)COC(=O)C(C)(C)C (some centres not stated)	-19	·	·	·
Cc1ccc(-n2nc(C)c3nc(CCC(=O)Nc4cccc(C)c4C)c(=O)n(C)c32)cc1	-6	·	·	16%
OC(c1ccco1)c1nc(-c2ccc(F)c(Cl)c2)cs1 (configuration not stated)	5	7	16%	?
Nc1ncnc2c1ncn2[C@@H]1O[C@H](CNC(=O)[C@@H]2CCN2)[C@@H](O)[C@H]1O	0	0	-2%	15%
Cc1cn([C@H]2C[C@H](O)[C@@H](CNC/C=C/c3ccccc3[N+](=O)[O-])O2)c(=O)[nH]c1=O	74*	-23	4%	18%
COc1ccccc1CC(=O)N(Cc1ccccc1)c1ccc(C)cc1	3	5	12%	8.9µM*
COc1ccc(CN2CCc3ccccc3C2)c(OC)c1	-14	-65*	2%	?
CCc1oc2ccccc2c1C(=O)CCN1CCCCC1	-7	-94*	1%	0%
COc1cc(C#Cc2c(C=O)n(C)c3ccccc23)cc(OC)c1	50*	81	4%	-10%
